In ChEMBL document CHEMBL3988442, “University of Dundee, Small-Polar-MMV Screening Library” (2021):
The whole screen tested about 48,000 compounds, of which about 13,000 (27%) showed an effect of 50% or more. The list shows a part of the results.

These compounds were tested on Wolbachia pipientis (assay: Anti-Wolbachia Cell-Based Screen). Details: 5 µM.
Type: functional
Parameters: scale not given: in the data most compounds retested in dose-response had high values
With CC(C)c1nccn1C(C)C(=O)NCc1noc(Cc2cccs2)n1 (configuration not stated) the “Percent Effect” value was 8.731%.
CN(C)c1ncccc1CNCc1cccc(O)c1 was tested, and the “Percent Effect” value was 107.5%.
Cc1nc(C)n(CC2CN(CC(=O)NC3CCCC3)CCO2)n1 (configuration not stated) was tested, and the “Percent Effect” value was 112.4%.
In the case of O=C(NC1CC1)[C@@H]1CCO[C@@H]2CCN(CC3CCC3)C[C@@H]21.O=C(O)C(F)(F)F, the “Percent Effect” value is reported as 20.69%.
With O=C(N1CCC(O)(C(F)(F)F)C1)C1(c2cccc(Cl)c2)CC1 (configuration not stated) the “Percent Effect” value was -4.685%.
CC(C)N1CCC(NC(=O)NCc2cccnc2)C1 (configuration not stated) was tested, and the “Percent Effect” value was -0.2987%.
Cc1cc(C(=O)NCCN2CCCC(C)C2)nn1C (configuration not stated) was tested, and the “Percent Effect” value was -3.799%.
For CN(C)C(=O)[C@H]1C[C@@H]2CCN(C3CCOCC3)C[C@H]2O1, the “Percent Effect” value was -14.13%.
O=C(c1ccsc1)N1CCN(CC(O)c2cccc(F)c2)CC1 (configuration not stated) was tested, and the “Percent Effect” value was 8.058%.
O=S(=O)(NCCN1CC=CC1)c1cncc(Cl)c1 was tested, and the “Percent Effect” value was -9.615%.
In the case of CCn1nc(CC(C)C)cc1C(=O)NCCCN1CCOCC1, the “Percent Effect” value is reported as 125.1%.
COc1cc(NC(=O)c2cc(C)sc2C)c(C(=O)N(C)C)cc1OC was tested, and the “Percent Effect” value was -0.1136%.
CN(C)C(=O)N1CCn2nc(CNC(=O)CCC(F)(F)F)cc2C1 was tested, and the “Percent Effect” value was -4.672%.
For COc1cccc(CNC(=O)C(C)N2CC(n3nc(C)cc3C)C2)c1 (configuration not stated), the “Percent Effect” value was -5.224%.
In the case of CN(CC(=O)N(C)C1CCCCC1)C1CCc2ccccc21 (configuration not stated), the “Percent Effect” value is reported as -4.106%.
With COc1ccccc1N1CCC(CNCc2cccc(OC)c2OC)C1 (configuration not stated) the “Percent Effect” value was 0.729%.
For Cc1cc(OCC(=O)NC(C)c2ccc(N3CCOCC3)cc2)no1 (configuration not stated), the “Percent Effect” value was -0.3596%.
With COC(=O)[C@@H]1Cc2ncn(C(C)C)c2CN1S(=O)(=O)Cc1ccccc1 the “Percent Effect” value was 1.678%.
CN1C[C@@H](N)C[C@H]1C(=O)N1CCC(Cc2ccc(F)cc2)CC1 was tested, and the “Percent Effect” value was 81.94%.
Cc1cc(O)nc(C2CCCN(Cc3ccncc3)C2)n1 (configuration not stated) was tested, and the “Percent Effect” value was -8.016%.
In the case of COc1cccc(/C=C/CCN2CCCN(C(C)=O)CC2)c1, the “Percent Effect” value is reported as 3.012%.
For CN(Cc1ccc(-n2cccn2)cc1)c1nc(N)nc2c1CCNCC2, the “Percent Effect” value was 3.985%.
With CCOc1cc(C(=O)N2CCCC(c3nc(C)c(C)s3)C2)ccn1 (configuration not stated) the “Percent Effect” value was 118.9%.
In the case of CN1C[C@H]2CCN(C(=O)NC3CCCC3)CC[C@H]2S1(=O)=O, the “Percent Effect” value is reported as 24.31%.
For OC(c1cccs1)C1CCN(c2ncccn2)CC1 (configuration not stated), the “Percent Effect” value was 0.2293%.
CS(=O)(=O)N1CC[C@H]2OCC[C@@]2(C(=O)NCC2CC2)C1 was tested, and the “Percent Effect” value was 83.9%.
CC1=N[C@@]2(CC[C@@H]3CN(CC4CC4)C[C@@H]32)C(=O)N1CC1CC1.O=C(O)C(F)(F)F was tested, and the “Percent Effect” value was 106.2%.
Cn1ccnc1C(=O)N1CCC(Cn2cc(-c3ccsc3)nn2)CC1 was tested, and the “Percent Effect” value was 0.3036%.
In the case of CCc1nc(C2CCCN2CC(=O)Nc2nnc(C)s2)no1 (configuration not stated), the “Percent Effect” value is reported as 78.74%.
With CN(C)C(=O)N1CC[C@H]2[C@H]1CCN2c1nncs1.O=C(O)C(F)(F)F the “Percent Effect” value was -1.539%.
For CC(=O)N1CC[C@@H]2O[C@@H](COCc3csc(C)n3)CC[C@@H]21, the “Percent Effect” value was -30.94%.
Cc1nc2c(c(N(C)C)n1)CCN(C(=O)c1sccc1S(N)(=O)=O)C2 was tested, and the “Percent Effect” value was -20.97%.
With CN(CCO)Cc1nnc(C2CCN(C[C@H]3[C@@H]4CNC[C@@H]43)CC2)n1C the “Percent Effect” value was -4.687%.
O=C(O)C(F)(F)F.O=C(O)C(F)(F)F.c1cncc(COCc2nnc3n2CCN(CC2CC2)C3)c1 was tested, and the “Percent Effect” value was -1.478%.
For CCn1cc(NC(=O)C2CCN(CC(=O)NC3CCCC3)CC2)cn1, the “Percent Effect” value was 91.7%.
For CC(CCNC(=O)NCCc1ccc(S(N)(=O)=O)cc1)c1ccccc1 (configuration not stated), the “Percent Effect” value was 2.961%.
In the case of Cc1nc(C)n(C2CCCN(C(=O)c3cc(C(N)=O)cs3)C2)n1 (configuration not stated), the “Percent Effect” value is reported as 0.8263%.
In the case of Cc1ccc(CN2CCC3(CC2)OC(C(=O)N(C)C)c2ccccc23)o1.O=C(O)C(F)(F)F (configuration not stated), the “Percent Effect” value is reported as 8.053%.
With CS(=O)(=O)NCC1CCCN(c2ccc(C(F)(F)F)cn2)C1 (configuration not stated) the “Percent Effect” value was 7.899%.
For CC(C)N(C)[C@@H]1CCN(c2ncccn2)[C@H]1Cc1ccncc1.O=C(O)C(F)(F)F.O=C(O)C(F)(F)F, the “Percent Effect” value was -5.254%.
For O=C(c1ccco1)N1CCN(Cc2nc(C3CC3)no2)CC1, the “Percent Effect” value was -17.27%.
With c1ccc(C2CN(CCc3ccncc3)CCO2)cc1 (configuration not stated) the “Percent Effect” value was 114.6%.
For CCS(=O)(=O)N1CCc2nnc(CN(C)C(C)C)n2CC1, the “Percent Effect” value was -16.92%.
Cc1ccc(CNCC2Cn3nncc3CO2)o1 (configuration not stated) was tested, and the “Percent Effect” value was 84.72%.
With CC(C)C1=NOC2(CCN(S(C)(=O)=O)CC2)C1 the “Percent Effect” value was 106.9%.
For Cc1cc(C)c(C(=O)N2CCOC(c3cccs3)C2)c(=O)[nH]1 (configuration not stated), the “Percent Effect” value was -5.418%.
With Cc1nnc(NCCc2coc(-c3ccccc3)n2)c(C#N)c1C the “Percent Effect” value was -1.856%.
With Cc1scc(C(=O)N2CCC3(CCCN(C)C3=O)C2)c1-c1ccccc1 (configuration not stated) the “Percent Effect” value was -11%.
For CC(=O)N1CCC2(CC1)COCCN2CCN(C)C.O=C(O)C(F)(F)F.O=C(O)C(F)(F)F, the “Percent Effect” value was 6.129%.
In the case of CN1C(=O)C2(CCN(C(=O)c3ccccc3)CC2)c2cccc(F)c21.Cl, the “Percent Effect” value is reported as 2.069%.
In the case of O=C(NCc1csc2ccc(Cl)cc12)c1cc2n(n1)CCNC2, the “Percent Effect” value is reported as 87.95%.
In the case of NCCc1nc(N(Cc2cncs2)C2CC2)c2ccccc2n1, the “Percent Effect” value is reported as -5.048%.
In the case of CSCC[C@H](N)c1nnc(SCc2cc(C)ccc2C)o1.Cl, the “Percent Effect” value is reported as 100.9%.
With CC1CCN(C(=O)[C@@H]2C[C@@H]3CCN(Cc4nccs4)C[C@H]3O2)CC1.O=C(O)C(F)(F)F the “Percent Effect” value was 95.79%.
In the case of CCCNC(=O)CNc1cc(C(=O)NCC(F)(F)F)cc(F)c1C, the “Percent Effect” value is reported as -0.1534%.
With O=C(O)C(F)(F)F.O=C([C@H]1CC[C@@H]2[C@@H](CCN2C2CCCCC2)O1)N1CCOCC1 the “Percent Effect” value was 120.9%.
For Cc1cccc(C(=O)N2C[C@@H](OCc3cccnc3)[C@H]3OCCC[C@@H]32)n1.O=C(O)C(F)(F)F.O=C(O)C(F)(F)F, the “Percent Effect” value was 19.74%.
CCCNC(=O)c1cnc2n1CCCC2 was tested, and the “Percent Effect” value was -8.644%.
For Nc1ccc(C(=O)N2CCCC(c3nccn3Cc3cscn3)C2)cn1 (configuration not stated), the “Percent Effect” value was -28.34%.
With CN1CC(c2ccccc2)C2(CCN(C(=O)c3ccc[nH]3)CC2)C1=O (configuration not stated) the “Percent Effect” value was -2.349%.
In the case of COCCc1noc(CN2CCCCC2Cn2cccn2)n1 (configuration not stated), the “Percent Effect” value is reported as 100.4%.
With O=C(Cc1cccs1)N1Cc2nc(CN3CCCC3)oc2C1 the “Percent Effect” value was 101.2%.
